# Laboratory results published in article PMC7862700, “An all-to-all approach to the identification of sequence-specific readers for epigenetic DNA modifications on cytosine”.
# Tests used:
# Assay in all cases: DAPPL (digital affinity profiling via proximity ligation, sequencing); 10 mM Tris-HCl pH 7.5, 50 mM NaCl, 1 mM DTT, 4% glycerol, room temperature, 30 min; GST-TFs on glutathione beads, 16-mer random dsDNA library, 0.1% formaldehyde crosslink after washing; high values mean tight binding
# [1] = biological target: T1, FEV (Homo sapiens, UniProt Q99581 1-238); details: protein: recombinant; tags: N-terminal GST; dsDNA, one strand shown
# T1 sequence: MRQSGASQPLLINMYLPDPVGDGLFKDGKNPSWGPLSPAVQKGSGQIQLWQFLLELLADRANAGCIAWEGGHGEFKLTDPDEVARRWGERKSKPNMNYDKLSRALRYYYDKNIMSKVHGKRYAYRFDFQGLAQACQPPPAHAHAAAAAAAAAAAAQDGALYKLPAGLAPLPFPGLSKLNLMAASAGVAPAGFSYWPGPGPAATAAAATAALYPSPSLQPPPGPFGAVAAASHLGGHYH
# Outline: (§1)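 Yeast served to express human transcription factors as GST fusions, which were then captured on glutathione beads and labelled with DNA barcodes. Pooled with a tag-only sample, they were incubated with 200 nmole of a 16-mer random double-stranded DNA library for 30 min at room temperature in Tris/NaCl/DTT/glycerol buffer, washed, crosslinked with 0.1% formaldehyde, ligated by proximity, amplified by PCR and sequenced. Dividing each hexamer's read frequency for a factor by its frequency for the tag-only sample gives the binding signal.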
# [2] = biological target: ETV5 (Homo sapiens, UniProt P41161 1-510); details: protein: recombinant; tags: N-terminal GST; dsDNA, one strand shown
# Sequence of ETV5 (P41161 whole entry): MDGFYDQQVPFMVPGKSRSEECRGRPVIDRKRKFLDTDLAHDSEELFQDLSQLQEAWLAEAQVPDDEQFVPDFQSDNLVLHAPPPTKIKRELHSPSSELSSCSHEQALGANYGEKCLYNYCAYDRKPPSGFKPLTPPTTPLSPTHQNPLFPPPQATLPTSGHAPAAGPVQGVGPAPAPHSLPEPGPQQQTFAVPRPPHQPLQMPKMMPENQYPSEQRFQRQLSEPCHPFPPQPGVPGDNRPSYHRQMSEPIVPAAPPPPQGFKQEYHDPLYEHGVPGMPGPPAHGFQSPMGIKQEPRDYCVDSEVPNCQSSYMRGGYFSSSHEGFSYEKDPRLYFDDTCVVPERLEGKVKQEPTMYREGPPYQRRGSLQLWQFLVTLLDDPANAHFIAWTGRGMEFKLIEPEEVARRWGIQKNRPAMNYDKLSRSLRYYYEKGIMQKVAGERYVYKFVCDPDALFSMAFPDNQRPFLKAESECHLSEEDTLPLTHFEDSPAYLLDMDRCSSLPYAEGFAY
# Outline: as §1
# [3] = biological target: HSF1 (Homo sapiens, UniProt Q00613 1-529); details: protein: recombinant; tags: N-terminal GST; chain copies: 3; dsDNA, one strand shown
# Sequence of HSF1 (Q00613 whole entry): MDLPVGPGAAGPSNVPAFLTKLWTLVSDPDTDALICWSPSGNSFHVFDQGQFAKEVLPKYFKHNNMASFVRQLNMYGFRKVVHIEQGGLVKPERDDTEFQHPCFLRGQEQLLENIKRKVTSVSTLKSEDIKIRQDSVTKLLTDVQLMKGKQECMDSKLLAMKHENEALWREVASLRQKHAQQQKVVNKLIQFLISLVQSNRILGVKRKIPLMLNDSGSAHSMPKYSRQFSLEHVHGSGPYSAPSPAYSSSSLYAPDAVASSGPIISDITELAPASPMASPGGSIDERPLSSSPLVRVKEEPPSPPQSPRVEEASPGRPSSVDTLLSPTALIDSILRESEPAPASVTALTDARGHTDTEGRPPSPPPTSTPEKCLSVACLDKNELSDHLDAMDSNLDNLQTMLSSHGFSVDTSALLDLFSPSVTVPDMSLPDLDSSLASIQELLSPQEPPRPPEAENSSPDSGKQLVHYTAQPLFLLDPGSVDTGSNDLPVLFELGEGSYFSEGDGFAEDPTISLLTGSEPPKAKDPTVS
# Outline: as §1
# [4] = biological target: T2, SPIC (Homo sapiens, UniProt Q8N5J4 1-248); details: protein: recombinant; tags: N-terminal GST; dsDNA, one strand shown
# T2 sequence: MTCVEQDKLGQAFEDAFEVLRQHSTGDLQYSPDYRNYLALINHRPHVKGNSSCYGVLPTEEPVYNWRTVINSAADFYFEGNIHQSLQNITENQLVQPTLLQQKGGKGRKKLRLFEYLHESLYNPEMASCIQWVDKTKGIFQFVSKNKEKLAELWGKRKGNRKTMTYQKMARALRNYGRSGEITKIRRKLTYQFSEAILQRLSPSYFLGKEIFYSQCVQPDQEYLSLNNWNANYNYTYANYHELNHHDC
# Outline: as §1
# [5] = biological target: ELF4 (Homo sapiens, UniProt Q99607 1-663); details: protein: recombinant; tags: N-terminal GST; dsDNA, one strand shown
# Sequence of ELF4 (Q99607 whole entry): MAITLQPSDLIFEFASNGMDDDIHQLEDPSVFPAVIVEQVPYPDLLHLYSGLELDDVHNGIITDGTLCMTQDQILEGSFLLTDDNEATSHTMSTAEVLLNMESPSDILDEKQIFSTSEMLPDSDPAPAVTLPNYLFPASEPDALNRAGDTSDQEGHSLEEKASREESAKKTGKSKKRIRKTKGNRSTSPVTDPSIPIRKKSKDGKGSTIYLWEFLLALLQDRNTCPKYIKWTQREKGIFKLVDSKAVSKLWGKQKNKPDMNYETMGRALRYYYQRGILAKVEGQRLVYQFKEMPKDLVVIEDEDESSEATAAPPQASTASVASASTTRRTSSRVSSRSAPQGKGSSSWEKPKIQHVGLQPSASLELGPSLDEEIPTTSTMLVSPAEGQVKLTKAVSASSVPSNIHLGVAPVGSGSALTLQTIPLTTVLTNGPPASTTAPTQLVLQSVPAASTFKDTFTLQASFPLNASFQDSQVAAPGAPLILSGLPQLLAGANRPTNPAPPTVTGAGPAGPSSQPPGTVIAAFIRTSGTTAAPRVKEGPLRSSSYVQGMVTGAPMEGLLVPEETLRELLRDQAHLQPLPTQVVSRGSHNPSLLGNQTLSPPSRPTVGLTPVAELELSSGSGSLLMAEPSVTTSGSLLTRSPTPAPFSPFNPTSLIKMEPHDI
# Outline: as §1
# [6] = biological target: T3, ELK4 (Homo sapiens, UniProt P28324-2 1-405); details: protein: recombinant; tags: N-terminal GST; dsDNA, one strand shown
# T3 sequence: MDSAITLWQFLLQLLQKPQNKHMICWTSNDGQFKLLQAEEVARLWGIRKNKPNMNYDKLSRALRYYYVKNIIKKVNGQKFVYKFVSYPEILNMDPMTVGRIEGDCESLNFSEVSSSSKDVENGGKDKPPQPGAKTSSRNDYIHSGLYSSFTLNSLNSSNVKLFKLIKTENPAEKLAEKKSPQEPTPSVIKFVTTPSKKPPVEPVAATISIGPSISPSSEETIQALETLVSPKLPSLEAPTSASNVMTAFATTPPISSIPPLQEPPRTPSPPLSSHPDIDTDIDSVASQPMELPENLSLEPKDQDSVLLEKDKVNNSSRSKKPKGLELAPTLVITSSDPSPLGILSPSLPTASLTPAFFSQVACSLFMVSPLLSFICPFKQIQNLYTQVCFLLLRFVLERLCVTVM
# Outline: as §1
# [7] = biological target: T4, ETV2 (Homo sapiens, UniProt O00321 1-342); details: protein: recombinant; tags: N-terminal GST; dsDNA, one strand shown
# T4 sequence: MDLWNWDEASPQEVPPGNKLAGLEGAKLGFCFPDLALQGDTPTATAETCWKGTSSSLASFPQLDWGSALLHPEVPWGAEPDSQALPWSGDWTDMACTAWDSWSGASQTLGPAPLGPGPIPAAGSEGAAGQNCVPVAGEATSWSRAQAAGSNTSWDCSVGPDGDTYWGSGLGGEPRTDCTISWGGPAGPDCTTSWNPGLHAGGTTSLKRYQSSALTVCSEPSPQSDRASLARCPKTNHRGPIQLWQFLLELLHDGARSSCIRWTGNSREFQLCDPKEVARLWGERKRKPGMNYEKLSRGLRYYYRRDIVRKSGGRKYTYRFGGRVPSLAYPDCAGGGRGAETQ
# Outline: as §1
# [8] = biological target: T5, ELF3 (Homo sapiens, UniProt P78545 1-371); details: protein: recombinant; tags: N-terminal GST; dsDNA, one strand shown
# T5 sequence: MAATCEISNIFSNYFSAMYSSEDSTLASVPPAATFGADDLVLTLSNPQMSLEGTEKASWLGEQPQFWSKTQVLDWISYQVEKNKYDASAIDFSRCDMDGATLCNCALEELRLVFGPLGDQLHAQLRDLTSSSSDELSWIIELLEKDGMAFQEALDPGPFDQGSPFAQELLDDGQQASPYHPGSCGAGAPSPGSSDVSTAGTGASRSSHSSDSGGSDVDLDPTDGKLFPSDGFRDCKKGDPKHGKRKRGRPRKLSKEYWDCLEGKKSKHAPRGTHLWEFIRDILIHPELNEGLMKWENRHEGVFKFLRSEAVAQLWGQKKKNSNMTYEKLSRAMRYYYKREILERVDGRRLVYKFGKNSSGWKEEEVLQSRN
# Outline: as §1
# [9] = biological target: CRX (Homo sapiens, UniProt O43186 1-299); details: protein: recombinant; tags: N-terminal GST; dsDNA, one strand shown
# Sequence of CRX (O43186 whole entry): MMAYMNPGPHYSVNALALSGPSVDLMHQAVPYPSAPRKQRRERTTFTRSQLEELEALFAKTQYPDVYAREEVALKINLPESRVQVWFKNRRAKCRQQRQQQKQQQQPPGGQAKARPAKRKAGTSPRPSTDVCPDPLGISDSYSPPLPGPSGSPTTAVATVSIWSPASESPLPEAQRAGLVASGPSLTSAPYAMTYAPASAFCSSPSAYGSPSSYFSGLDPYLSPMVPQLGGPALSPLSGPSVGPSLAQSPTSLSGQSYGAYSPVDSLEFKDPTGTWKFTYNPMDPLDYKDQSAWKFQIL
# Outline: as §1
# [10] = biological target: ETV1 (Homo sapiens, UniProt P50549 1-477); details: protein: recombinant; tags: N-terminal GST; dsDNA, one strand shown
# Sequence of ETV1 (P50549 whole entry): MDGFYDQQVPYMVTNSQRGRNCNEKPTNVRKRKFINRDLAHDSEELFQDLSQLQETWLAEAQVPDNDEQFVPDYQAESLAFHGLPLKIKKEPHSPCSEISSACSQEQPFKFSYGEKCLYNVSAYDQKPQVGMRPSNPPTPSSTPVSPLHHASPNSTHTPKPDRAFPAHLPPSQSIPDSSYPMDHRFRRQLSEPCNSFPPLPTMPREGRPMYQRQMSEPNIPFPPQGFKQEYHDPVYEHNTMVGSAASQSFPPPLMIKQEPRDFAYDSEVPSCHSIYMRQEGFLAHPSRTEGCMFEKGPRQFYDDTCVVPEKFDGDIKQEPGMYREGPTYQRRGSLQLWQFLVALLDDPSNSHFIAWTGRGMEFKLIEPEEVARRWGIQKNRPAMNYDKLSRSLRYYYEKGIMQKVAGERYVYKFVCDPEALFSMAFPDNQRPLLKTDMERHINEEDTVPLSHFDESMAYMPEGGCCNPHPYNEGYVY
# Outline: as §1
# [11] = biological target: T6, ERF (Homo sapiens, UniProt P50548 1-548); details: protein: recombinant; tags: N-terminal GST; dsDNA, one strand shown
# T6 sequence: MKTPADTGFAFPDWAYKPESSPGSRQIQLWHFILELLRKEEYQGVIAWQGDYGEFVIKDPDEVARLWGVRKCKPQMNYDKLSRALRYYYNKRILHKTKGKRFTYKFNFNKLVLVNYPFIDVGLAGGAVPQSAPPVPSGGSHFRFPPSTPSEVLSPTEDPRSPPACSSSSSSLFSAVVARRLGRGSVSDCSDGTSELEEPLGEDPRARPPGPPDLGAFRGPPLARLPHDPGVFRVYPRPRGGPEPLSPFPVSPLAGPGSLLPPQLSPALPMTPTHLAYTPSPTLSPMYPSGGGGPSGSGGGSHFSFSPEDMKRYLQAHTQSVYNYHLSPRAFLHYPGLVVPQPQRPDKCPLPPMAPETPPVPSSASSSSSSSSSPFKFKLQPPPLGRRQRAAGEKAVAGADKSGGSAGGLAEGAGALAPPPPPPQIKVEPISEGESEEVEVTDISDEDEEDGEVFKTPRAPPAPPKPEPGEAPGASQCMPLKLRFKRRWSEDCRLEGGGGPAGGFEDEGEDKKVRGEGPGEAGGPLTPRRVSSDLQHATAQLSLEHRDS
# Outline: as §1
# [12] = biological target: T7, ETV3L (Homo sapiens, UniProt Q6ZN32 1-361); details: protein: recombinant; tags: N-terminal GST; dsDNA, one strand shown
# T7 sequence: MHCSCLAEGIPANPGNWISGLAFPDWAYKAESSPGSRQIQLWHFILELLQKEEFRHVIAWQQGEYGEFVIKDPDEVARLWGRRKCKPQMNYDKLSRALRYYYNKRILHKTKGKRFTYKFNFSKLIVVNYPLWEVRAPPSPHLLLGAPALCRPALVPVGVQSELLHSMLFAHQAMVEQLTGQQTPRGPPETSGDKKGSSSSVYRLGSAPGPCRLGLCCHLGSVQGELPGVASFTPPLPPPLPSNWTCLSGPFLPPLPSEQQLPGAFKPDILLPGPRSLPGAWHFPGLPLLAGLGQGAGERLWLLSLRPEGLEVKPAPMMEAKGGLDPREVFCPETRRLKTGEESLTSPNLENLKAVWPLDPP
# Outline: as §1
# [13] = biological target: T8, ETS2 (Homo sapiens, UniProt P15036 1-469); details: protein: recombinant; tags: N-terminal GST; dsDNA, one strand shown
# T8 sequence: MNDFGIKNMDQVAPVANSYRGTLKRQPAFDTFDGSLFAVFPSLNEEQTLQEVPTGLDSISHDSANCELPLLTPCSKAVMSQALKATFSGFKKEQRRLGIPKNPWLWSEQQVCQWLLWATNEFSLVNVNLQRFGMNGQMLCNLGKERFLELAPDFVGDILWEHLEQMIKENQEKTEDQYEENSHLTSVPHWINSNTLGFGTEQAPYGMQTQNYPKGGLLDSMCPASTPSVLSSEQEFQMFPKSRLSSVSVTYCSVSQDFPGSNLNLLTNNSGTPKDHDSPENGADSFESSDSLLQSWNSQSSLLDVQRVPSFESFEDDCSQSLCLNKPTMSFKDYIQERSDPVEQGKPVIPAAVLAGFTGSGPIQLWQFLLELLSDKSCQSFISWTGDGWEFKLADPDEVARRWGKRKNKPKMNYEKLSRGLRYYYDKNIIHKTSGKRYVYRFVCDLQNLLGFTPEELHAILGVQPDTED
# Outline: as §1
# [14] = biological target: T9, SPDEF (Homo sapiens, UniProt O95238 1-335); details: protein: recombinant; tags: N-terminal GST; dsDNA, one strand shown
# T9 sequence: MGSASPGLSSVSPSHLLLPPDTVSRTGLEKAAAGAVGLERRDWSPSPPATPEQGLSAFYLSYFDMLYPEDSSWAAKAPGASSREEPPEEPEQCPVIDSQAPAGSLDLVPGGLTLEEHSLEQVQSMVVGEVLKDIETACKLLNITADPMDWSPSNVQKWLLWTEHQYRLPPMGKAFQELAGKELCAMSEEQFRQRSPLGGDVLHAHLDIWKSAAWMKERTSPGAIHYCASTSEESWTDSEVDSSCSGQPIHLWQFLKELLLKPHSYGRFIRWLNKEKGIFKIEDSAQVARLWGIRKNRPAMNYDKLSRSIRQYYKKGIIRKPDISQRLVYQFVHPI
# Outline: as §1
# [15] = biological target: T10, ETV7 (Homo sapiens, UniProt Q9Y603 1-341); details: protein: recombinant; tags: N-terminal GST; dsDNA, one strand shown
# T10 sequence: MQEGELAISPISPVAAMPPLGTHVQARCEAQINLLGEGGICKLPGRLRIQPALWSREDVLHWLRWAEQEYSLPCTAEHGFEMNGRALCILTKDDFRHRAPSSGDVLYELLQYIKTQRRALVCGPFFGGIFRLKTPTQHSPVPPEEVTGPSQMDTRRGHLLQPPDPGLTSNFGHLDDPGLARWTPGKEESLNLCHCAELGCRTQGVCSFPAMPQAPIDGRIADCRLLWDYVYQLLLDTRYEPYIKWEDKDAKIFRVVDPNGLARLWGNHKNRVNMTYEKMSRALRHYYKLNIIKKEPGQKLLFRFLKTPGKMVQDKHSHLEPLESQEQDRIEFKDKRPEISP
# Outline: as §1
# [16] = biological target: T11, ELF5 (Homo sapiens, UniProt Q9UKW6-2 1-255); details: protein: recombinant; tags: N-terminal GST; dsDNA, one strand shown
# T11 sequence: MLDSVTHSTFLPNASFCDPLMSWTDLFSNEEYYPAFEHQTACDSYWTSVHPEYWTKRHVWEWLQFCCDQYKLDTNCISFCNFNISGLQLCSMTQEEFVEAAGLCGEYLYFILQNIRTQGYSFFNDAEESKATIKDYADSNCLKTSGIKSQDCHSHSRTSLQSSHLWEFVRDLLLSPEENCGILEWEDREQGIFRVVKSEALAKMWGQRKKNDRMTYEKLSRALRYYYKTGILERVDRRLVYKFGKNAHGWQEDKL
# Outline: as §1
# [17] = biological target: T12, ETV3 (Homo sapiens, UniProt P41162-2 1-143); details: protein: recombinant; tags: N-terminal GST; dsDNA, one strand shown
# T12 sequence: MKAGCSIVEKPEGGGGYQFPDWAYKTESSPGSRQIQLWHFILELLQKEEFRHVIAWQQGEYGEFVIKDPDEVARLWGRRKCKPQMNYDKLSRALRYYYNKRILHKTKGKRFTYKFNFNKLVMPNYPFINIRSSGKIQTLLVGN
# Outline: as §1
# [18] = biological target: ETV6 (Homo sapiens, UniProt P41212 1-452); details: protein: recombinant; tags: N-terminal GST; dsDNA, one strand shown
# Sequence of ETV6 (P41212 whole entry): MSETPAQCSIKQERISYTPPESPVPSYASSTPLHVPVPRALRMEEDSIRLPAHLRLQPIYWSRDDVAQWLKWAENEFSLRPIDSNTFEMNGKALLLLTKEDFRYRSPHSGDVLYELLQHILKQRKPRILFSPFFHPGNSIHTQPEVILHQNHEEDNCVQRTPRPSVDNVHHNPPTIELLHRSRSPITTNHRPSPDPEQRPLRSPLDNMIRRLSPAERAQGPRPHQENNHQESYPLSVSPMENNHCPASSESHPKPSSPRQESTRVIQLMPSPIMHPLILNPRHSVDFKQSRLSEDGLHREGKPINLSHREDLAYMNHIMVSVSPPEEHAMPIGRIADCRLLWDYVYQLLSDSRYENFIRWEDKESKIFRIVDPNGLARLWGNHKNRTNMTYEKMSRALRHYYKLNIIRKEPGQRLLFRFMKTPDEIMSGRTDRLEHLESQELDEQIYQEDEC
# Outline: as §1
sequence,measurement,setting,value
AACGAT,binding signal,[1],"1.15 fold enrichment (6-mer frequency, TF over GST control)"
same,binding signal,[2],"1.22 fold enrichment (6-mer frequency, TF over GST control)"
same,binding signal,[3],"1.32 fold enrichment (6-mer frequency, TF over GST control)"
same,binding signal,[4],"1.19 fold enrichment (6-mer frequency, TF over GST control)"
same,binding signal,[5],"1.17 fold enrichment (6-mer frequency, TF over GST control)"
same,binding signal,[6],"1.15 fold enrichment (6-mer frequency, TF over GST control)"
same,binding signal,[7],"1.35 fold enrichment (6-mer frequency, TF over GST control)"
same,binding signal,[8],"1.08 fold enrichment (6-mer frequency, TF over GST control)"
same,binding signal,[9],"1.38 fold enrichment (6-mer frequency, TF over GST control)"
same,binding signal,[10],"1.19 fold enrichment (6-mer frequency, TF over GST control)"
same,binding signal,[11],"1.29 fold enrichment (6-mer frequency, TF over GST control)"
same,binding signal,[12],"1.19 fold enrichment (6-mer frequency, TF over GST control)"
same,binding signal,[13],"1.22 fold enrichment (6-mer frequency, TF over GST control)"
same,binding signal,[14],"1.14 fold enrichment (6-mer frequency, TF over GST control)"
same,binding signal,[15],"1.17 fold enrichment (6-mer frequency, TF over GST control)"
same,binding signal,[16],"1.19 fold enrichment (6-mer frequency, TF over GST control)"
same,binding signal,[17],"1.24 fold enrichment (6-mer frequency, TF over GST control)"
same,binding signal,[18],"1.25 fold enrichment (6-mer frequency, TF over GST control)"
